Bioassay records (PubChem BioAssay)
In the library only some 6.7% were active in any assay of this set; here they are far more common.
Bead autofluor: counter-screen for toxin protease inhibitors: compound fluorescence. compound autofluorescence counterscreen, microsphere flow cytometry; active compounds read high. fluorescence intensity (concentration not given with the values). 360,000 tested, 3.1% active. AID 624483; in the data active = fluorescence intensity above about 16000; inconclusive = no clear call, values can overlap the other calls
Anthrax LF inh2: Bacillus anthracis LF protease inhibitors, primary screen, biochemical, multiplex microsphere, MLPCN library. Lethal factor (Bacillus anthracis), P15917. multiplex microsphere protease cleavage assay. inhibition, % at 10 µM. 360,000 tested, 0.12% active; note: plate controls were buffer without enzyme for full effect and enzyme alone for no effect
BoNT F protease: BoNT/F light chain protease inhibitors, primary screen, biochemical, flow cytometry, MLPCN library; inhibition, % at 10 µM; 360,000 tested, 0.22% active; Multiplex microsphere protease cleavage assay; in the data active = inhibition above about 35%, passing the limit was not always enough; inconclusive = no clear call, values can overlap the other calls; note: plate controls were buffer without enzyme for full effect and enzyme alone for no effect
GDH-TPI inh: GDH-TPI coupling enzyme inhibitors, primary screen, artefact control for M. tuberculosis FBA inhibitor project, biochemical, absorbance, full deck; GDH-TPI coupled enzyme counterscreen, NADH absorbance; inhibition, % at 4.8 µM; 360,000 tested, 1.2% active; in the data active = inhibition above about 30%;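 note: 0% = DMSO wells and 100% = wells lacking the enzyme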
Mtb FBA inh: Mtb FBA enzyme inhibitors, primary screen, biochemical, fluorescence, strain H37Rv. AID 588726, 2011. purified M. tuberculosis FBA, fluorescence read-out. Fructose-bisphosphate aldolase (Mycobacterium tuberculosis (strain ATCC 25618 / H37Rv)), …. 360,000 tested, 2.3% active. inhibition, % at 1 µM; in the data active = inhibition above about 27%;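 note: 0% = vehicle and 100% = reference inhibitor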
Target sequence (P9WQA3 whole entry, looked up): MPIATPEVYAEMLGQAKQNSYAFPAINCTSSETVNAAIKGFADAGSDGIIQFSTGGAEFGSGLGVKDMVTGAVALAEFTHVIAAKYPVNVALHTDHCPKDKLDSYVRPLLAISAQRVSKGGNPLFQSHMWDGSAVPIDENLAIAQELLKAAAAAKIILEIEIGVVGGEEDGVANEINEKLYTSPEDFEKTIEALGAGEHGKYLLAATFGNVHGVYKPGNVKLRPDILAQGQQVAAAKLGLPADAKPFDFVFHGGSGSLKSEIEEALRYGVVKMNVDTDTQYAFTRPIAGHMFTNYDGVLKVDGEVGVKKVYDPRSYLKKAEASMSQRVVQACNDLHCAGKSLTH
BoNT-A LC inh2: BoNT/A light chain protease inhibitors, primary screen, biochemical, flow cytometry, MLPCN library; multiplex microsphere protease substrate cleavage; inhibition, % at 10 µM; 360,000 tested, 0.17% active; AID 588499, 2011; Botulinum neurotoxin type A light chain protease (Clostridium botulinum A str. ATCC 3502); note: plate controls were buffer without enzyme for full effect and enzyme alone for no effect
Starred values were filed as active, the others as inactive; ? = inconclusive; nt = not tested or not shown; + = active, no number. Cut-off read from the data, not from the text of the source, unless noted: active = inhibition above about 30%; inconclusive = no clear call, values can overlap the other calls; inactive = below that.

SMILES	Bead autofluor	Anthrax LF inh2	BoNT F protease	GDH-TPI inh	Mtb FBA inh	BoNT-A LC inh2
CC(=NCCN1CCCCC1)c1c(O)n(-c2ccc(Cl)cc2)c(=O)[nH]c1=O	24548*	-3.5	-5.0	-3.5	1.5	-4.8
COc1cccc(/C=C2\SC(=S)N(c3cccnc3)C2=O)c1OC	4288	-1.9	2.7	0.3	-2.5	0.5
O=C(Nc1ccc(Cl)cn1)c1cccc(S(=O)(=O)N2CCOCC2)c1	20815*	-0.5	5.7	-9.5	-2.0	4.4
CCOC(=O)C1C(=O)C=C(c2ccc(C)cc2)CC1c1ccccc1 (stereo not drawn)	4728	-2.1	-3.7	11.2	9.5	-0.9
O=C(OCc1nc2ccccc2[nH]1)C12CC3CC(CC(C3)C1)C2	17109*	-4.8	-11.1	2.1	2.1	-3.5
Cn1c(/C=C(\C#N)C(N)=S)ccc1-c1ccc(Br)cc1	4648	32.1*	5.3	-0.9	-3.0	32.6*
COCCn1c(=S)[nH]c2cc(C(=O)N3CCc4ccccc43)ccc2c1=O	24139*	-3.6	-4.8	18.2	3.4	-4.0
COc1ccccc1CN1C(=O)CN(C2CCCCCC2)C(=O)C1c1ccc(F)cc1 (stereo not drawn)	10613	-1.1	5.1	2.4	0.0	0.7
CCN(CC)c1c([N+](=O)[O-])c(=O)sc2ccccc12	2758	0.0	-12.6	-0.4	-2.5	-0.6
CCCCc1ccc(-c2csc(/C(C#N)=C\c3ccc(C)o3)n2)cc1	22503*	3.5	0.7	9.6	1.0	6.4
CCOc1ccc(C(NC(=O)CC)c2c(O)ccc3ccccc23)cc1 (stereo not drawn)	4537	3.3	-28.7	6.0	13.1	-0.6
CCn1c(=NC(=O)CN2C(=O)CCC2=O)sc2c(OC)ccc(OC)c21	4206	1.0	8.2	21.1	2.1	0.2
O=c1cc(CN2CCN(S(=O)(=O)c3ccc4c(c3)OCCO4)CC2)c2ccc(O)cc2o1	4052	-6.7	7.8	20.3	198.5*	-0.4
Cc1cc(C(=O)NC2CCCCC2C)c2ccccc2n1 (stereo not drawn)	5912	-4.4	-3.3	0.3	2.2	-1.2
COc1ccc(/C=C/C(=O)Nc2nc(C)c(C(=O)N(C)C)s2)cc1	2035	1.1	4.9	41.6*	-2.7	0.3
S=C(NCCN1CCOCC1)N/N=C/c1cccs1	4605	-10.1	?	34.7*	3.0	-0.1
CC(=O)Nc1cc(C(F)(F)F)ccc1OCCOc1ccccc1	21706*	-3.5	1.5	23.1	3.5	?
CCC(CC)COC(=O)C1=C(C)NC(=O)NC1c1ccccc1Br (stereo not drawn)	3976	17.1	?	12.2	-1.0	0.8
Cc1ccc2[nH]c(=O)c(-c3nc4ccccn4c3NCc3ccco3)cc2c1	16211*	-0.9	-3.8	26.6	1.1	0.1
CCCCc1c(C)nc2cc(-c3ccco3)[nH]n2c1=O	3470	-7.3	?	-8.4	12.0	1.3
O=C(CN1C(=O)c2ccccc2C1=O)Nc1nccs1	5741	3.7	2.7	-3.4	1.9	0.0
CC1(C)CC(=O)C(C(c2ccc(F)cc2)C2C(=O)CC(C)(C)CC2=O)C(=O)C1	2431	2.0	-2.2	4.9	1.1	0.6
Cc1ccc(S(=O)(=O)c2nc(NCc3ccc4c(c3)OCO4)sc2Cl)cc1	25130*	1.0	-0.1	4.4	0.8	2.7
CCOC(=O)c1oc2cccc(O)c2c1CN1CCOCC1	8466	-0.9	3.3	-5.8	-2.2	-0.2
O=C(CNC(=O)c1ccco1)N=Nc1c(O)n(CCc2ccccc2)c2ccccc12	4383	-5.7	1.6	22.3	-1.9	0.5
SMILES	Bead autofluor	Anthrax LF inh2	BoNT F protease	GDH-TPI inh	Mtb FBA inh	BoNT-A LC inh2
O=C(Nc1ccc2nc(-c3ccc(Br)o3)[nH]c2c1)c1ccco1	2267	-2.4	-9.8	39.8*	1.2	0.1
O=C(COc1ccc(/C=N/NC(=O)c2ccncc2)cc1)Nc1cccc([N+](=O)[O-])c1	2967	-0.8	-4.7	16.5	4.1	-3.3
COc1ccccc1N1CCN(c2cc(=O)n(-c3ccccc3Cl)c(=O)[nH]2)CC1	21673*	-4.3	-7.4	-8.1	-1.6	-5.1
COc1ccc(OCc2n[nH]c(=S)n2-c2ccc(C)cc2)cc1	2240	-2.2	0.8	-0.3	1.2	0.7
COc1ccc(C=NNC(=O)NN=Cc2ccc(OC)c(OC)c2)cc1OC	4117	-6.4	-5.2	47.8*	1.7	0.4
O=c1oc(-c2ccc(O)c(O)c2)cc2cc(O)cc(O)c12	4359	-11.9	-11.4	32.4*	10.8	-0.1
O=C(CN1C(=O)c2ccccc2C1=O)c1ccccc1	2760	-2.2	-3.0	-7.5	1.2	-0.8
Cc1nn(C)c(C)c1C1C(C#N)=C(N)Oc2n[nH]c(C)c21 (stereo not drawn)	10415	-5.9	11.5	-4.5	-0.8	1.4
CCCn1nc2cc(C(=O)N(CC)c3ccc(OC)cc3)ccc2c1OCC	3665	0.8	-1.3	0.0	40.2*	0.1
Nc1nc(SCC(=O)N2N=C3/C(=C\c4ccco4)CCCC3C2c2ccco2)n[nH]1 (stereo not drawn)	4147	-3.7	7.9	32.6*	-1.2	-5.1
Cc1ccc(S(=O)(=O)/C(C#N)=C/c2c(N3CCC(C(N)=O)CC3)nc3c(C)cccn3c2=O)cc1	8291	12.2	9.6	1.0	-4.3	2.6
Nc1c(C(=O)OCC2CCCO2)c2nc3ccccc3nc2n1C1CCCCC1 (stereo not drawn)	9705	-2.3	-6.2	7.9	14.1	0.7
COc1ccc(/C=N/NC(=O)CSCC(=O)Nc2ccccc2)cc1OC	19130*	-13.5	11.7	18.8	-0.4	?
COc1ccc(S(=O)(=O)N(CCc2ccccc2)CC(=O)NC(C)C)cc1	22967*	-0.8	-1.3	7.5	1.3	-0.2
CCS(=O)(=O)c1ccc(O)c(NC(=O)c2cc(-c3ccccn3)nc3ccccc23)c1	8911	-4.7	-5.6	7.6	3.1	-1.1
C/C(=N/Nc1ccccc1C(=O)O)c1cccs1	3245	10.3	?	33.2*	-3.2	-0.3
c1ccc2[nH]c(CN3CCCCCC3)nc2c1	20479*	0.2	-1.7	-1.9	-0.6	1.3
CCCCC(=O)Nc1ccc(C(=O)NCC(=O)OC)cc1	22542*	-0.2	2.3	-3.7	0.0	-1.0
O=C(N/N=C/c1cc(Br)c(O)c(Br)c1)c1cc2c(ccc3ccccc32)o1	4950	2.7	-9.9	32.6*	4.7	-4.3
O=C(CCCOc1ccccc1)N1CCN(C(=O)c2ccco2)CC1	23020*	0.7	0.3	10.3	6.3	0.2
CCN(CC)C(=O)C1CCCN(Cc2ccc3c(c2)OCO3)C1 (stereo not drawn)	2466	-5.5	3.8	-2.5	-1.3	0.0
C#CCn1c2ccccc2c(=O)n1C(C)C	5628	-7.9	-2.2	nt	121.4*	-0.8
